Only some compounds are listed: those with a hit (about 7.2% of all), similar ones and a draw of the others.
MARV entry inh: qHTS for inhibitors of binding or entry into cells for Marburg Virus. Potency, µM (titrated, usually from 37.8 µM), usual class: inhibitors. actives 1.8% (n = 300,000). Marburg virus pseudotyped entry inhibition, cell reporter; calls by dose curve; tested in HEK293 cells
Sm TGR block: qHTS Assay for the Inhibitors of Schistosoma Mansoni Peroxiredoxins | purified TGR, DTNB reduction, TNB absorbance 405 nm | Potency, µM (highest dose often 114 µM), hits mostly inhibitors | Schistosoma mansoni thioredoxin glutathione reductase (TGR), Q962Y6 | actives 3% (n = 360,000); further: nearly all actives have a fitted effect of over 60% in size
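Kinetic colorimetric format: TGR-catalysed, NADPH-driven DTNB reduction monitored via TNB absorbance. Enzyme dispensed at 20 nM; compound exposure 15 min at room temperature before reaction start.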
HCV inh: qHTS Assay for Inhibitors of Hepatitis C Virus (HCV); Huh7.5.1 HCVcc-Cre infection, luciferase reporter, 44 h; Potency, µM (top dose mostly 41.8 µM), usual class: inhibitors; actives 3.4% (n = 340,000); AID 651820, 2012
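After 44 h co-culture of compound, cells and HCVcc-Cre (~0.5 moi), substrate is added for 15 min at room temperature and luciferase measured over 15 sec. Cells were seeded at 1,000/well and pre-cultured 4 h.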
RE007 growth inh: qHTS Assay for Inhibitors of the HIV-1 protein Vpr; AID 651644, 2012; Potency, µM (titrated, usually from 92.2 µM), usual class: inhibitors; S. pombe RE007 Vpr strain, BacTiter-Glo ATP luminescence, 24 h; actives 0.21% (n = 360,000); active means well fitted falling curve with a large enough effect; inconclusive means small, poorly fitted or top-dose-only effect; inactive means no such curve, though single readings can be large or run the other way; further: nearly all actives have a fitted effect of over 50% in size
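Fission yeast strain RE007, carrying one chromosomally integrated HIV-1 vpr copy, was seeded at OD 0.01 in PMG+AL medium with 23 nL pinned compound. After 24 h at 30 °C and 99% humidity, viability was read by BacTiter-Glo luminescence.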
LASV entry inh: qHTS for Inhibitors of binding or entry into cells for Lassa Virus. Lassa virus pseudotype entry inhibition, cell reporter. Potency, µM (doses to about 37.9 µM), usual class: inhibitors. actives 1.2% (n = 300,000). AID 540256, 2011; calls by dose curve; tested in HEK293 cells; further: nearly all actives have a fitted effect of over 50% in size
FMDV inh: High Throughput Screening for Foot and Mouth Disease Virus Antivirals | actives 1.2% (n = 410,000) | AID 1159524, 2015 | FMDV antiviral cell-based qHTS | Potency, µM (top dose mostly 57.9 µM), hits mostly inhibitors; calls by dose curve; tested in HEK293T cells; further: read-out not given here; nearly all actives have a fitted effect of over 45% in size
Hits are given with their value; n = inactive; u = inconclusive; x = no result shown; [ ] = another dose, or the depositor's remark. Unless noted, the call rests on the fitted dose curve; in most records, active means well fitted curve in the direction sought with a large enough effect; inconclusive means small, poorly fitted or top-dose-only effect, or another doubt; inactive means no such curve, though single readings can be large; an effect the other way counts as inactive or inconclusive.

SMILES	MARV entry inh	Sm TGR block	HCV inh	RE007 growth inh	LASV entry inh	FMDV inh
COc1ccc2oc(=O)c(-c3csc(/C(C#N)=C/c4ccc(F)cc4)n3)cc2c1	x	n	x	x	n	n
O=C1/C(=C/c2ccncc2)SC(=S)N1C1CCCCC1	u	n	n	n	n	n
CCOc1ccc2c(c1)-c1c(ssc1=S)C(C)(C)N2C(=O)c1ccco1	5.2µM	n	10µM	n	u	n
Cc1ccc(S(=O)(=O)Nc2ccc3c(c2)nc2n3CCN(Cc3ccccc3)C2)cc1	u	n	16µM	n	u	n
Cc1[nH]c2ccccc2c1C1=CC(=O)C=CC1=O	u	x	u	25µM	u	u
CCOC(=O)c1cccc(NC(=O)/C=C/c2cccc([N+](=O)[O-])c2)c1	n	n	u	n	n	u
CC(C)(C)C(=O)C(Cl)C(=O)Nc1ccccc1 (stereo unspecified)	x	22µM	n	n	x	n
COCCN1C(=O)CSCC1(C)C(=O)NCc1ccccc1 (stereo unspecified)	x	x	x	n	x	n
CCc1c(C)nc2ncnn2c1NCCc1ccccc1	u	n	28µM	n	n	u
O=C(N/N=C/c1ccc(N2CCOCC2)o1)c1cccc(C(F)(F)F)c1	n	11µM	n	n	u	n
COc1ccc(-c2cc(C(=O)Nc3c(C(=O)c4ccc(Cl)cc4)oc4ccccc34)no2)cc1	n	n	x	x	n	n
CCOC(=O)C1CCN(C(c2ccccn2)c2c(C)[nH]c3ccccc23)CC1 (stereo unspecified)	n	0.28µM	n	n	n	n
O=C1NC(c2ccccc2Br)=N/C1=C\c1ccco1	x	40µM	n	u	x	n
CCOc1ccc(OCC)c2sc(C)nc12	n	n	10µM	n	n	n
Cc1nn(-c2nc3ccccc3s2)c(C)c1Oc1ccccc1O	4.6µM	n	10µM	n	u	n
COc1ccc2c(c1)-c1c(ssc1=S)C(C)(C)N2C(=O)CSC1=NCCS1	u	n	10µM	n	n	u
Oc1ccc2ccccc2c1C=NNc1ccccn1	5.62µM	x	3.16µM	u	u	n
COC(=O)CC1OC1[C@H](C)[C@@H](OC)C(C)C (stereo partly specified)	n	x	x	x	u	x
O=S1(=O)C=CCN1C1CCCC1	x	x	x	x	n	x
Cc1ccc(-c2nc(CSCC(=O)NCCCN3CCOCC3)c(C)o2)cc1	n	n	n	n[3.69 µM]	u	n
C=CCOc1ccc(C2/C(=C(/O)c3ccc4c(c3)CC(C)O4)C(=O)C(=O)N2CCCN2CCOCC2)cc1 (stereo unspecified)	n	n	n	n	n	u
Cc1ccc(Cl)cc1NC(=O)C1CCN(c2nc3ccccc3n3cccc23)CC1	x	n	x	x	n	n
Oc1[nH]c2ccc(Br)cc2c1N=NC(=S)N1CCOCC1	x	n	11µM	n	x	3.2µM
COc1ccc(-c2ccc(SC)nn2)cc1	u	n	n	u	3.5µM	n
C#Cc1ccc([C@@H]2C=C(C(=O)O)O[C@H](OCc3ccc(CO)cc3)C2)cc1	x	35µM	u	n	x	n
SMILES	MARV entry inh	Sm TGR block	HCV inh	RE007 growth inh	LASV entry inh	FMDV inh
Cc1ccc(-c2nc3nc4ccccc4nc3n2Cc2ccco2)cc1	n	17.8µM	n	n	u	n
CCOC(=O)COc1ccc(CC)cc1C(=O)c1ccn2nc(-c3ccc(F)cc3)cc2n1	u	n	x	x	n	n
CS(=O)(=O)c1ncc(Cl)c(C(=O)N2CCN(c3cccc(Cl)c3)CC2)n1	u	3.5µM	x	x	u	18µM
O=C1CCc2cc(S(=O)(=O)NCCC(=O)N3CCN(c4cccc(Cl)c4)CC3)ccc2N1	n	n	u	n	u	15.8µM
O=C(O)CCn1cc(/C=C/C(=O)c2ccc(Cl)cc2)c(-c2ccc(Br)cc2)n1	n	u	n	u	n	15.8µM
Fc1ccc(C2=NN(c3ccccc3)C(c3ccco3)C2)cc1 (stereo unspecified)	x	n	u	n	x	n

Screening data from PubChem.
